# From PubChem BioAssay AID1347070 (National Center for Advancing Translational Sciences (NCATS), 2019)
# Screen size: about 94,000 compounds; about 20 (0.02%) were called active. About 1% were inconclusive and are not listed. Calls come from the whole dose curve; as a rule, active = well fitted activation curve with a large enough effect; inconclusive = small, poorly fitted or top-dose-only effect; inactive = flat fitted curve, though single readings scatter. Not all results are given here.
# Assay: qHTS of alpha-syn Inhibitors: NCGC Sytravon Library Screen; note: 0% is about no effect
# Conditions: S. cerevisiae alpha-synuclein toxicity rescue, BacTiter-Glo growth, 24 h; series mostly up to 46.1 µM; growth rescue (activation): at the top concentration
# Text: The goal of this project is to identify new chemical probes capable of reversing the toxicity associated with the Parkinson disease-related protein, alpha-synuclein. Compounds will be selected on their ability to restore growth in yeast cells expressing toxic levels of alpha-synuclein. These compounds will provide a complementary approach to deciphering the tangled mechanisms of toxicity and protection that we have uncovered through genome-wide genetic screens and are beginning to uncover in a large-scale proteomics analysis with mass spectroscopy. To this end, a miniaturized assay was developed to be screened against the Molecular Libraries Small Molecule Repository (MLSMR) to discover alpha-synuclein inhibitors. […] The phenotype of interest will be that of an Activator and this screen is run against the NCGC Sytravon Library collection. NIH Chemical Genomics Center [NCGC] NIH Molecular Libraries Probe Centers Network [MLPCN] MLPCN Grant: NS060957 Assay Submitter (PI): Susan Lindquist, Whitehead Institute/MIT
# Dispense 2.5 microL yeast galactose medium per 1536-well plate, pin compound, dispense 2.5 microL alpha-synuclein expressing yeast in galactose medium at OD600=0.02 (pregrown in raffinose medium to mid-log phase) per well, incubate for 24 hr at 30 deg C, and cell growth will be measured using 5 microL of Bactiter/Glo reagent to entire plate and read using Luminescence Protocol in ViewLux.
Compound,growth rescue (activation),outcome
c1ccc(-c2nnc(N3CCOCC3)c3ccccc23)cc1,3.62% (inactive),–
CCOCc1nnc(NC(=O)CCS(=O)(=O)Cc2ccccc2)s1,2.27% (inactive),–
CCCC(C(=O)NC1CCCC1)N(C(=O)Cn1nnc(-c2ccc(C)o2)n1)c1cccc(O)c1 (stereo not given),-2.04% (inactive),–
CCN(C(=O)CSc1nnnn1-c1ccccc1OC)C1CCS(=O)(=O)C1 (stereo not given),16.7% (inactive),–
O=c1[nH]c2ccc(S(=O)(=O)N3CCCC3)cc2[nH]1,0.361% (inactive),–
Cc1nnc(SCCCCSc2nnc(C)c(=O)[nH]2)[nH]c1=O,1.74% (inactive),–
COc1ccc(N2CCN(C(=S)Nc3ccc(S(N)(=O)=O)cc3)CC2)cc1,-4.62% (inactive),–
COc1ccc(/C=N/S(=O)(=O)c2ccccc2)cc1OC,-2.84% (inactive),–
Cc1ccc([C@H]2N[C@]3(CCCN(CC4CCCCC4)C3=O)[C@H]3C(=O)N(Cc4ccccc4)C(=O)[C@@H]23)cc1,4.32% (inactive),–
CCCCn1c(N)c(N(CCOC)C(=O)c2sc3ccccc3c2Cl)c(=O)[nH]c1=O,11.1% (inactive),–
CC(=O)NCc1ccc(S(=O)(=O)NC2CCN(Cc3ccccc3)CC2)cc1,-8.63% (inactive),–
CCN(CC(=O)Nc1c(F)cccc1F)C(=O)c1ccc(Sc2nncn2C)c([N+](=O)[O-])c1,0.905% (inactive),–
O=c1[nH]nc(SCCS(=O)(=O)c2ccc(F)cc2)n1-c1ccccc1C(F)(F)F,3.73% (inactive),–
Cc1sc2nc(CSCC(=O)NC3CCCCC3)[nH]c(=O)c2c1C,2.44% (inactive),–
CC1(C)C[C@H]2C3=CCC4[C@@]5(C)CC[C@H](O)[C@](C)(CO)C5CC[C@@]4(C)[C@]3(C)C[C@@H](O)[C@@]2(CO)[C@@H](O)[C@@H]1O (stereo not given in full),1.74% (inactive),–
Cc1c(C(=O)NC(C)C2CC3CCC2C3)cccc1[N+](=O)[O-] (stereo not given),11.3% (inactive),–
O=C(CCNC(=O)c1ccc([N+](=O)[O-])cc1)NC1CCCCC1,1.09% (inactive),–
Cn1c(CSCC(=O)Nc2ccccc2)nnc1SCc1ccccc1,-12.3% (inactive),–
Cc1cccc(N(CC(=O)N2CCCC2)S(C)(=O)=O)c1C,-7.71% (inactive),–
CN(C)C(CNC(=O)c1cc(Br)c(Br)s1)c1ccco1 (stereo not given),3.91% (inactive),–
Cc1ccc(CN2CCC(N3CCC(C(=O)NCC4CCCO4)CC3)CC2)o1 (stereo not given),-3.72% (inactive),–
O=C(NCCS(=O)(=O)NCc1ccc(Cl)cc1)c1ccccc1,-1.84% (inactive),–
CC1=C(C(=O)N2CCOCC2)CC(CC(=O)NCc2ccco2)C(=O)N1Cc1ccc(F)cc1 (stereo not given),-7.62% (inactive),–
Cc1ccc(C)n1NC(=O)c1ccc([N+](=O)[O-])cc1,-1.43% (inactive),–
COc1ccc(-c2cc(=O)oc3cc(OC(C)C(=O)NCC4CCC(C(=O)O)CC4)ccc23)cc1 (stereo not given),-0.947% (inactive),–

Compound,growth rescue (activation),outcome
CCOc1ccc(C(=O)CCC(=O)NC2=NCCS2)cc1,-17.3% (inactive),–
O=C1N/C(=C/c2cccs2)C(=O)N1Cc1ccc(F)cc1,-2.61% (inactive),–
C/C(COc1ccccc1)=N\NC(=O)c1nnn(-c2nonc2N)c1-c1ccc(C)cc1,-12.9% (inactive),–
CCCCn1c(N)c(N(CC(C)C)C(=O)c2cccc(S(=O)(=O)N3CCN(C(C)=O)CC3)c2)c(=O)[nH]c1=O,-0.923% (inactive),–
O=C(c1ccc(C(F)(F)F)cc1)C1CCCN(C(=O)c2csnn2)C1 (stereo not given),0.0205% (inactive),–
COc1ccc(/C=C/CN2CCN(Cc3ccc(C)cc3)C(CCO)C2)cc1 (stereo not given),-4.89% (inactive),–
CCOc1ccc(S(=O)(=O)N2CCCC(C(=O)N3CCC(C(N)=O)CC3)C2)cc1Cl (stereo not given),-12.6% (inactive),–
NS(=O)(=O)c1ccc(NC(=S)NNC(=O)c2cccs2)cc1,0.938% (inactive),–
O=C(COc1ccccc1O)NC1CCCC1,5.21% (inactive),–
CC1=C(C(=O)N2CCOCC2)CC(CC(=O)NCCN2CCOCC2)C(=O)N1CCC1=CCCCC1 (stereo not given),2.47% (inactive),–
COc1ccccc1C(=O)NC(=O)COC(=O)c1ccco1,4.89% (inactive),–
O=C(Nc1ccccc1)C1CC(=O)n2c(nc3ccccc32)N1 (stereo not given),-12.2% (inactive),–
Cc1ccc(C=O)c([B-](F)(F)F)c1,-10.2% (inactive),–
O=C(CNc1ccccc1N1CCCC1=O)Nc1cc(Cl)ccc1-n1cncn1,1.15% (inactive),–
O=C(/C=C/Nc1ccc(S(=O)(=O)Nc2cnc3ccccc3n2)cc1)c1cccnc1,-7.11% (inactive),–
CCOC(=O)c1cc(-c2sc(NC(=O)c3ccccc3)nc2C)n(CCO)n1,0.447% (inactive),–
COc1ccc2oc(C(=O)N(CC(C)C)C3CCS(=O)(=O)C3)c(C)c2c1 (stereo not given),-1.27% (inactive),–
CN(CCN1CCOCC1)Cc1nc(-c2ccc3c(c2)OCO3)no1,0.432% (inactive),–
COCOCCn1cc(CN2CCS(=O)(=O)N(Cc3ccc(-c4ccccc4)cc3)C(CC(C)C)C2=O)nn1 (stereo not given),-6.88% (inactive),–
CCc1nnc(NC(=O)c2ccco2)s1,-11.6% (inactive),–
Cn1ccc(=NC=C(C#N)C#N)c2ccccc21,2.17% (inactive),–
COc1cc(NS(=O)(=O)c2ccc(NC(=S)NC(=O)c3ccccc3)cc2)nc(OC)n1,13.9% (inactive),–
O=C(OCc1nnc(-c2ccccc2)o1)c1cc(=O)[nH]c2ccccc12,4.04% (inactive),–
O=C1[C@H]2[C@@H](c3ccc(C(F)(F)F)cc3)N[C@]3(CCCN(Cc4ccc(Cl)cc4)C3=O)[C@H]2C(=O)N1Cc1ccccc1,20.9% (inactive),–
Cn1cnnc1SCC(=O)NNC(=O)COc1ccc(Br)cc1,5.71% (inactive),–

Compound,growth rescue (activation),outcome
Cc1ccc(N(C(=O)Cc2cccs2)C(C(=O)NCC2CCCO2)c2ccncc2)cc1 (stereo not given),4.36% (inactive),–
COc1ccccc1NC(=O)CCSc1nnc(-c2ccc(O)cc2)o1,4.49% (inactive),–
O=C(OCc1cn([C@H]2C[C@H](c3ccccc3)N(C(=O)c3cccs3)C[C@@H]2O)nn1)c1ccccc1,4.38% (inactive),–
COc1ccc(NC(=O)CN(C)C(=O)c2cc(C)oc2C)cc1,-11.2% (inactive),–
Cc1noc(C)c1COc1ccccc1C(=O)N(C)CC(=O)Nc1cccc(F)c1,-6.68% (inactive),–
COc1ccc(N(C(=O)c2snc(C(N)=O)c2N)C(C(=O)NC2CCCC2)c2ccc(C)o2)c(OC)c1 (stereo not given),-6.84% (inactive),–
NS(=O)(=O)c1ccc(NC(=S)NC(=O)c2cccnc2)cc1,4.97% (inactive),–
C=C(C)COc1ccc(-c2nc(N)ncc2-c2ccccc2OC)c(O)c1,1.32% (inactive),–
Cc1cccc(OCC(=O)NCCCNC(=O)c2ccccn2)c1,-2.97% (inactive),–
O=C(NC1CCCC1)C1CC(=O)N(c2ccc(F)cc2)C1 (stereo not given),5.38% (inactive),–
CO/N=C/c1cn(-c2ccc(Cl)cc2)nn1,-2.78% (inactive),–
CC(OC(=O)c1ccc(NC(=O)CC#N)cc1)C(=O)Nc1ccc(S(=O)(=O)N2CCCC2)cc1 (stereo not given),-3.04% (inactive),–
Cc1cccc(C)c1NC(=O)CS(=O)CC(=O)N1CCN(c2ccccc2)CC1 (stereo not given),0.0275% (inactive),–
CCOc1ccc(NS(=O)(=O)c2ccc(C(=O)NCC(c3ccccc3OC)N3CCCC3)cc2)cc1 (stereo not given),-0.106% (inactive),–
O=[N+]([O-])c1ccc(C(S(=O)(=O)Cc2ccccc2)S(=O)(=O)Cc2ccccc2)cc1,6.13% (inactive),–
O=C(NCc1ccc(Cl)cc1)C(=O)NCC1CCCN1S(=O)(=O)c1cccs1 (stereo not given),3.28% (inactive),–
O=C(CNC(=O)N1CC(=O)Nc2ccccc21)Nc1ccc(Br)cc1F,-8.77% (inactive),–
O=C(c1ccc(N2CCCC2=O)cc1)N1CCN(c2ccc(C(F)(F)F)cc2[N+](=O)[O-])CC1,-12.1% (inactive),–
Cc1ccc(CN2CC(C(=O)N3CCN(S(=O)(=O)c4ccccc4)CC3)CC2=O)cc1 (stereo not given),-46.5% (inactive),–
CCN(C(=O)C1CCCN(c2nc(-c3ccc(OC)cc3)no2)C1)c1ccc(OC)cc1 (stereo not given),-9.06% (inactive),–
CN(C)c1ccc(C2Nc3ccccc3C(=O)N2NS(=O)(=O)c2ccccc2)cc1 (stereo not given),-4.67% (inactive),–
COc1cc(CNC2CCCC2)c(Br)cc1OCc1ccccc1,-7.75% (inactive),–
Cc1ccc(C(=O)N[C@H](C(=O)N2CCN(c3ncccn3)CC2)C(C)C)cc1,-38.6% (inactive),–
Cc1nnc(SC(C(=O)c2ccccc2)c2ccccc2)[nH]c1=O (stereo not given),2.28% (inactive),–
CCOC(=O)C1=C(CC)OC(N)=C(C#N)C1c1ccc(F)cc1F (stereo not given),4.04% (inactive),–

Compound,growth rescue (activation),outcome
COc1ccc(NC(=O)C2=C(C)NC(=O)NC2c2ccccc2[N+](=O)[O-])cc1 (stereo not given),-9.9% (inactive),–
NC(=O)CCN1CCN(S(=O)(=O)/C=C/c2ccccc2)CC1,-3.44% (inactive),–
COc1ccccc1N1CCN(CC(=O)NCCc2ccc(S(N)(=O)=O)cc2)CC1,0.992% (inactive),–
O=C(O)Cc1csc(-c2cccc(Oc3ccccc3)c2)n1,–,inactive
O=C(CN1CCCCCC1)NCCN1C(=O)S/C(=C\c2ccccc2Cl)C1=O,5% (inactive),–
CCOC(=O)c1cnn2c(SC)ncnc12,-4.38% (inactive),–
CCCCN1C(=O)C(CC(=O)NCc2cccs2)CC(C(=O)N2CCOCC2)=C1C (stereo not given),5.72% (inactive),–
OCCC#Cc1ccc(CN2CCN(Cc3ccsc3)C(CCO)C2)cc1 (stereo not given),3.34% (inactive),–
CCC(CC)C(=O)Nc1c2c(nn1-c1ccc(C)cc1)CS(=O)(=O)C2,-7.31% (inactive),–
Cc1cccc(NC(=O)CCn2c(=O)oc3ccccc32)c1,3.25% (inactive),–
CCCCN(C(=O)CSCc1ccc(C)cc1)c1c(N)n(Cc2ccccc2)c(=O)[nH]c1=O,-47.4% (inactive),–
O=C(CN1CCCSc2ccccc21)N1CCN(S(=O)(=O)c2ccccc2)CC1,3.26% (inactive),–
O=C(C1CCCO1)N1CCN(C(=O)C23CC4CC(CC(C4)C2)C3)CC1 (stereo not given),11% (inactive),–
CCOC(=O)C(C(=O)c1ccccc1)C(c1ccccc1)c1nccc2ccccc12 (stereo not given),-2.07% (inactive),–
COc1cccc(N2CC(C(=O)NCc3n[nH]c(=O)c4ccccc34)CC2=O)c1 (stereo not given),3.61% (inactive),–
CCCCS(=O)c1snnc1C (stereo not given),-1.6% (inactive),–
Cc1ccc(NC(=O)NC(=O)N(C2CCCCC2)S(=O)(=O)c2ccccc2)cc1,7.08% (inactive),–
O=C(Nc1ccccc1C(=O)N1CCOCC1)c1ccc(CSc2ccccc2)cc1,7.69% (inactive),–
CCN(CC)C(=O)C1=C(C)N(Cc2ccc(OC)cc2)C(=O)C(CC(=O)NCCCCc2ccccc2)C1 (stereo not given),-3.54% (inactive),–
CN(C)CCOCCOc1ccc(Cl)c2ccccc12,0.677% (inactive),–
O=C(Nc1cccc([N+](=O)[O-])c1)Nc1ccc(Cl)cn1,4.36% (inactive),–
O=C(NCC(F)(F)F)c1ccc(S(=O)(=O)NCCc2ccc3c(c2)OCCO3)cc1,12% (inactive),–
CC(=O)c1cnc(SCC(=O)O)nc1C,-11.9% (inactive),–
CN(C(=O)COC(=O)c1ccc(Br)o1)c1c(N)n(Cc2ccccc2)c(=O)[nH]c1=O,2.7% (inactive),–
COc1ccc(CNC(=O)C2CCN(S(=O)(=O)c3ccc(SC)cc3)CC2)cc1,4.73% (inactive),–
